Laboratory results from PubChem BioAssay (Tox21).
Records with an inconclusive call do not appear. The source made the active and inactive calls. Unless noted, the call rests on the fitted dose curve; in most records, active means well fitted curve in the direction sought with a large enough effect in the repeat runs; inconclusive means weak or mixed curves; inactive means no such curve, though single readings can be large; an effect the other way counts as inactive or inconclusive.

Columns and labels:
[1] = molecular target: Estrogen receptor beta (Homo sapiens) (UniProt Q92731); test: qHTS assay to identify small molecule agonists of the estrogen receptor beta (ER-beta) signaling pathway (AID 1259377; active means well fitted activation curve with a large enough effect in the signal ratio in the repeat runs, not every such curve was filed as active; the % refers to the signal ratio)
Estrogen receptor beta (Homo sapiens), sequence (Q92731 whole entry, looked up): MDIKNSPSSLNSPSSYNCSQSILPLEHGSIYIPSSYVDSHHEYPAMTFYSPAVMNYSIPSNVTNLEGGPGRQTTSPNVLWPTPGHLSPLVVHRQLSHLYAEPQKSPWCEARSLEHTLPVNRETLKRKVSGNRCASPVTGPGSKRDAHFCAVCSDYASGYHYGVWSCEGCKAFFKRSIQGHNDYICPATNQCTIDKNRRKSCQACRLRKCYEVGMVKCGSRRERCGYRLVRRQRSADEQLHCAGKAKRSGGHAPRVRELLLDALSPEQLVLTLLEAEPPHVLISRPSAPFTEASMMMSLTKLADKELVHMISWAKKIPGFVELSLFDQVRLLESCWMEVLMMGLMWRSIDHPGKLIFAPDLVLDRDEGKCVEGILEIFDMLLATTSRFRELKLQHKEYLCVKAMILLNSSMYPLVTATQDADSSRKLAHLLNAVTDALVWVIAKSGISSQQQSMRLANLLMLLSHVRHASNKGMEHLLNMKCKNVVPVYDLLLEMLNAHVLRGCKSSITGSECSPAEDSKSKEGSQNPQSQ
How it was run: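 ER-beta-UAS-bla HEK293T (GripTite) cells carrying a UAS-driven beta-lactamase reporter, in medium with 2% charcoal-stripped FBS, were exposed to compounds for 16 hr at 37C; LiveBLAzer B/G FRET substrate was then added and fluorescence read after 2 hours at room temperature.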

[2] = qHTS assay to identify small molecule agonists of the estrogen receptor beta (ER-beta) signaling pathway - cell viability counter screen (AID 1259380); further: nearly all actives have a fitted effect of over 30% in size
How it was run: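 CellTiter-Glo read, 30 min RT, same wells as bla assay; cells ER-beta-UAS-bla HEK293T; 16 hr compound, 37C; medium 2% charcoal-stripped FBS.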

[3] = qHTS assay to identify small molecule antagonists of the estrogen receptor beta (ER-beta) signaling pathway - cell viability counter screen (AID 1259382); further: series mostly up to about 92 µM; nearly all actives have a fitted effect of over 55% in size
How it was run: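 In this multiplexed counter screen, cells were seeded at 2,000 per well in medium with 2% charcoal-stripped FBS and incubated 6 hr before compound and 1nM final E2 were added. Sixteen hours later, ATP-based luminescence reported viability.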

[4] = molecular target: Estrogen receptor (Homo sapiens) (UniProt P03372); test: qHTS assay to identify small molecule agonists of the estrogen receptor alpha (ER-alpha) signaling pathway in the presence of an antagonist (AID 1259383; calls by dose curve; further: top concentration of the series differs between compounds; nearly all actives have a fitted effect of over 15% in size)
Estrogen receptor (Homo sapiens), sequence (P03372 whole entry, looked up): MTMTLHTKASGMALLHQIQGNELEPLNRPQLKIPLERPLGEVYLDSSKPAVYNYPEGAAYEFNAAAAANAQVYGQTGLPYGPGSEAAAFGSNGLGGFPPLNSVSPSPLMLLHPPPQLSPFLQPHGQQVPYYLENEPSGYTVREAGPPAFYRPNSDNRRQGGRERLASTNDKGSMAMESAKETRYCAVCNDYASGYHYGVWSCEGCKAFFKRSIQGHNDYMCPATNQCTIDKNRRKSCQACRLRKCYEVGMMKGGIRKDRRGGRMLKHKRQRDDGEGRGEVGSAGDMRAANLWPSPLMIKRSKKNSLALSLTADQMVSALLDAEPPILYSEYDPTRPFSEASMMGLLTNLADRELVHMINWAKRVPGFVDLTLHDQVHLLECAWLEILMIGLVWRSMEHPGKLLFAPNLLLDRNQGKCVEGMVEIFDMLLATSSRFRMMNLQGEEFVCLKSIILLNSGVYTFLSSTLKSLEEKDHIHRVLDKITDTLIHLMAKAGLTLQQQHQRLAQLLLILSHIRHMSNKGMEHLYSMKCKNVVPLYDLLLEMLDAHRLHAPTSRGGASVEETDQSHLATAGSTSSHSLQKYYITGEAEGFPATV
How it was run: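 Stably transfected VM7Luc4E2 reporter cells, kept 5 days in charcoal-stripped serum, received ICI-182,780 at 10.0nM final before compound addition. Following 22hr incubation at 37C and 5% CO2, luciferase signal was read by luminescence.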

[5] = qHTS assay to identify small molecule agonists of the estrogen receptor alpha (ER-alpha) signaling pathway in the presence of an antagonist - cell viability counter screen (AID 1259386);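 further: series mostly up to about 92 µM; cells exposed to compounds for 22 h at 37 °C before the viability read; nearly all actives have a fitted effect of over 30% in size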
How it was run: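 Viability counter screen using VM7Luc4E2 (full-length ER-alpha, four ERE-luciferase). The cells were treated with compounds alongside ICI-182,780 10.0nM for 22hr, and live-cell protease fluorescence was quantified with CellTiter-Fluor.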

[6] = molecular target: Progesterone receptor (Homo sapiens) (UniProt P06401); test: qHTS assay to identify small molecule agonists of the progesterone receptor (PR) signaling pathway (AID 1346784; calls by dose curve; further: nearly all actives have a fitted effect of over 30% in size)
Progesterone receptor (Homo sapiens), sequence (P06401 whole entry, looked up): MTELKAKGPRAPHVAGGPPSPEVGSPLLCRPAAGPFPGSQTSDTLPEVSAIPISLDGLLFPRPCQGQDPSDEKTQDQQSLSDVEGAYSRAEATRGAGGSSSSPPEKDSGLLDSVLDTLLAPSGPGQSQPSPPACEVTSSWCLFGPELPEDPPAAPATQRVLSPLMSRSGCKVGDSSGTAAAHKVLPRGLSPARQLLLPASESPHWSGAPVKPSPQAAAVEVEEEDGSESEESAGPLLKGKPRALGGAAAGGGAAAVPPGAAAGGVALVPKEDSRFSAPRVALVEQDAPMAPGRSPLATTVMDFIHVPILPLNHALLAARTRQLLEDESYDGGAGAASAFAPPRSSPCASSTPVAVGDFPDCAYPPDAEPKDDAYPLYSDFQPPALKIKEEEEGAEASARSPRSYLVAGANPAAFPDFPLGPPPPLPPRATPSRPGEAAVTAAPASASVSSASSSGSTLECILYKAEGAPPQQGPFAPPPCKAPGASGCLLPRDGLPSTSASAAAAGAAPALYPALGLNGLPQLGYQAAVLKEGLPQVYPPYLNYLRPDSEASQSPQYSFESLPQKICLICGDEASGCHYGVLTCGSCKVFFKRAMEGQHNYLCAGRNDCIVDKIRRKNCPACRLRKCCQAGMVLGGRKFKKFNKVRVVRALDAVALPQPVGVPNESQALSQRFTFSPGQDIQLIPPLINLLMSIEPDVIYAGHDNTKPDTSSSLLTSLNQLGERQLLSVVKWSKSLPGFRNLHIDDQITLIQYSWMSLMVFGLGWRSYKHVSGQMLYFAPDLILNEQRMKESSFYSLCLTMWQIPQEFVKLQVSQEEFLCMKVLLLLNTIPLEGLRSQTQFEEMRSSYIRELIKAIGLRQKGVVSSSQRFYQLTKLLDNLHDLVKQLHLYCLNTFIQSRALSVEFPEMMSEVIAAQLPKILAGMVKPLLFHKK
How it was run: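 PR-UAS-bla HEK 293T cells carrying a UAS-driven beta-lactamase reporter were seeded in medium with 2% charcoal-stripped FBS, preincubated 6 hr at 37C, then exposed to compounds in DMSO for 16 hr; agonism was read by LiveBLAzer B/G FRET fluorescence.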

[7] = molecular target: Progesterone receptor (Homo sapiens) (UniProt P06401); test: qHTS assay to identify small molecule antagonists of the progesterone receptor (PR) signaling pathway (AID 1346795; active means well fitted inhibition curve with a large enough effect in the signal ratio in the repeat runs, not every such curve was filed as active; the % refers to the signal ratio)
How it was run: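 PR-UAS-bla HEK293T cells carrying a UAS-driven beta-lactamase reporter were plated in medium with 2% charcoal-stripped FBS and rested 6 hr at 37C. Compounds were added with 1 nM R5020 (final) for 16 hr, then FRET substrate loaded 2 hr at room temperature.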

[8] = qHTS assay to identify small molecule antagonists of the progesterone receptor (PR) signaling pathway - cell viability counter screen (AID 1346798); further: series mostly up to about 92 µM; nearly all actives have a fitted effect of over 50% in size
How it was run: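 PR-UAS-bla HEK293T cells in medium with 2% charcoal-stripped FBS were treated with compounds plus R5020 for 16 hr at 37C. Cell viability was then read by CellTiter-Glo luminescence after 30 min at room temperature in the same wells.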

[9] = qHTS assay to identify small molecule agonists of the progesterone receptor (PR) signaling pathway - cell viability counter screen (AID 1346799; calls by dose curve; further: nearly all actives have a fitted effect of over 45% in size)
How it was run: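 PR-UAS-bla HEK293T cells, 3,000 per well in medium with 2% charcoal-stripped FBS, were preincubated 6 hr at 37C, then exposed to compounds for 16 hr; viability was read as CellTiter-Glo luminescence after 30 min at room temperature.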

[10] = qHTS assay to identify small molecule antagonists of the TGF-beta/Smad signaling pathway - cell viability counter screen (AID 1346824); further: nearly all actives have a fitted effect of over 50% in size
How it was run: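 SBE-bla HEK 293T cells, incubated overnight, then compound plus 0.25 ng/mL TGF-beta1 (stock added) for 5 hr at 37 C. Viability was read in the same wells by CellTiter-Glo luminescence after 30 min at room temperature.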

[11] = qHTS assay to identify small molecule agonists of the TGF-beta/Smad signaling pathway - cell viability counter screen (AID 1346829); further: top concentration of the series differs between compounds; nearly all actives have a fitted effect of over 45% in size
How it was run: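 CellTiter-Glo luminescence readout; SBE-bla HEK 293T cells, overnight plating, compound 5 hr at 37 C/5% CO2, then bla substrate 2 hr RT, then CellTiter-Glo 30 min RT.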

[12] = qHTS assay to identify small molecule agonists of the TGF-beta/Smad signaling pathway (AID 1346859; active means well fitted activation curve with a large enough effect in the signal ratio in the repeat runs, not every such curve was filed as active; the % refers to the signal ratio; further: series mostly up to about 77 µM)
How it was run: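 HEK 293T cells stably carrying a beta-lactamase reporter driven by the Smad binding element were seeded overnight, exposed to DMSO-dissolved compounds for 5 hr at 37 C, 5% CO2, then loaded with FRET substrate for 2 hr at room temperature.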

[13] = molecular target: Thyrotropin-releasing hormone receptor (Homo sapiens) (UniProt P34981); test: qHTS assay to identify small molecule agonists of the thyrotropin-releasing hormone receptor (TRHR) signaling pathway (AID 1346891; calls by dose curve; further: series mostly up to about 58 µM)
Thyrotropin-releasing hormone receptor (Homo sapiens), sequence (P34981 whole entry, looked up): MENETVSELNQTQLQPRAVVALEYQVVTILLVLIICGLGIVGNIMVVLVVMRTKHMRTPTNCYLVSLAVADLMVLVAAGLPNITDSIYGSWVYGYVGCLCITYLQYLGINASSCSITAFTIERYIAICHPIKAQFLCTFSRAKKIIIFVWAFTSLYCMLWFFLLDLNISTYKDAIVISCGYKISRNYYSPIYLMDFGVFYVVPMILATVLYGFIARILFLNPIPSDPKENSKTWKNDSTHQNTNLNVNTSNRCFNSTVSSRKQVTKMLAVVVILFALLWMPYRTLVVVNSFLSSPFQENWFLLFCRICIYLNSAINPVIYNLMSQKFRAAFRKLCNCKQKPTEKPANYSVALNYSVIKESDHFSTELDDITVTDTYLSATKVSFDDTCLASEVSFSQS
How it was run: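 TRHR-expressing HEK293 cells were plated 18 h at 37 °C/5% CO2, loaded with calcium dye 2 h at 37 °C, then given compound in DMSO; fluorescence was read kinetically for 3 min at 1 s intervals.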

[14] = qHTS assay to identify small molecule agonists of the androgen receptor (AR) signaling pathway in the presence of an antagonist - cell viability counter screen (AID 1259379);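 further: MDA-kb2 human breast cancer cells carrying an MMTV luciferase reporter; series mostly up to about 92 µM; nearly all actives have a fitted effect of over 25% in size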
How it was run: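 Seed MDA-kb2 at 3,000 cells/well; incubate 5 hr, 37C, 0% CO2. Add nilutamide to 3.0uM final, then pin compounds at 15 concentrations. Incubate 16 hr. Add CellTiter-Fluor at 15 hr, read fluorescence after 1 hr.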

[15] = molecular target: Thyrotropin-releasing hormone receptor (Homo sapiens) (UniProt P34981); test: qHTS assay to identify small molecule antagonists of the thyrotropin-releasing hormone receptor (TRHR) signaling pathway (AID 1346877; active means well fitted inhibition curve with a large enough effect in the repeat runs, not every such curve was filed as active; further: series mostly up to about 51 µM)
How it was run: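 Following an 18 h incubation at 37 °C and a 2 h calcium dye load, TRHR-HEK293 cells were exposed to compound (5 min, room temperature) and challenged with TRH, 1 nM final.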

[16] = molecular target: Estrogen receptor beta (Homo sapiens) (UniProt Q92731); test: qHTS assay to identify small molecule antagonists of the estrogen receptor beta (ER-beta) signaling pathway (AID 1259378; active means well fitted inhibition curve with a large enough effect in the signal ratio in the repeat runs, not every such curve was filed as active; the % refers to the signal ratio)
How it was run: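 ER-beta-UAS-bla HEK293T cells in 2% charcoal-stripped FBS medium treated with compound plus 1nM final 17-beta-estradiol for 16 hr at 37C. Beta-lactamase reporter read by FRET substrate fluorescence after 2 hours at room temperature.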

[17] = molecular target: Androgen receptor (Homo sapiens) (UniProt P10275); test: qHTS assay to identify small molecule agonists of the androgen receptor (AR) signaling pathway in the presence of an antagonist (AID 1259381; calls by dose curve; further: nearly all actives have a fitted effect of over 15% in size)
Androgen receptor (Homo sapiens), sequence (P10275 whole entry, looked up): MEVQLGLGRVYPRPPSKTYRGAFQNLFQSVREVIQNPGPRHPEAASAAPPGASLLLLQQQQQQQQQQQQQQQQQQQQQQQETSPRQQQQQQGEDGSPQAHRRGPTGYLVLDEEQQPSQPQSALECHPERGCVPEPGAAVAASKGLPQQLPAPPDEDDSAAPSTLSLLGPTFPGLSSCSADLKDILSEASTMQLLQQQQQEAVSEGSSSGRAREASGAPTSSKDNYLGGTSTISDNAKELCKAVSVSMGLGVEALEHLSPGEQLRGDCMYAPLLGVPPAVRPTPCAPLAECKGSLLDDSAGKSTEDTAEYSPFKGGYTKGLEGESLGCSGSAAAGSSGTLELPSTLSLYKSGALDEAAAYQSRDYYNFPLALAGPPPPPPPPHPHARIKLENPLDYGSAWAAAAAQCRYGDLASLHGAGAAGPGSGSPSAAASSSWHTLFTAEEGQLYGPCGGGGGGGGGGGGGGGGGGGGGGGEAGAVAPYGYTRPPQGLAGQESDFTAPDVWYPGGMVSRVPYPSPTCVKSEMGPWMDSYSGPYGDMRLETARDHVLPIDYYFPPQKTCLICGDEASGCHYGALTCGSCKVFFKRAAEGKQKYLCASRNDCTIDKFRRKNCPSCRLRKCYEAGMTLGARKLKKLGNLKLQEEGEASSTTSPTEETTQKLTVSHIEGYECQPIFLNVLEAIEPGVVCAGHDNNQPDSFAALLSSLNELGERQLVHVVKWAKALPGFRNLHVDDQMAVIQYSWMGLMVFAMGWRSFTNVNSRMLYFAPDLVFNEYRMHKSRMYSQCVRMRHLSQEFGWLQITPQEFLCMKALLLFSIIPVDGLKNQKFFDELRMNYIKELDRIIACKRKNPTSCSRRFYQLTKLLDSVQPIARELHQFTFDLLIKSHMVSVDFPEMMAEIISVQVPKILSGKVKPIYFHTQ
How it was run: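 Test compounds at 15 concentrations were incubated for 16hr with MDA-kb2 reporter cells in presence of 3.0uM nilutamide (final). Signal: ONE-Glo luciferase luminescence.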

[18] = qHTS assay to identify small molecule agonists or antagonists of the thyroid stimulating hormone receptor (TSHR) signaling pathway - wild type cell line counter screen (AID 1259384; calls by dose curve)
How it was run: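 Wild-type Hek293 cells, 800/well, 18 h at 37C, then compound with Ro20-1724 for 30 min RT. cAMP by HTRF (cAMP-d2/anti-cAMP cryptate), 1 h RT, fluorescence read. 15 concentrations, triplicates.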

[19] = molecular target: Thyrotropin receptor (Homo sapiens) (UniProt P16473); test: qHTS assay to identify small molecule antagonists of the thyroid stimulating hormone receptor (TSHR) signaling pathway (AID 1259385; calls by dose curve; further: nearly all actives have a fitted effect of over 20% in size)
Thyrotropin receptor (Homo sapiens), sequence (P16473 whole entry, looked up): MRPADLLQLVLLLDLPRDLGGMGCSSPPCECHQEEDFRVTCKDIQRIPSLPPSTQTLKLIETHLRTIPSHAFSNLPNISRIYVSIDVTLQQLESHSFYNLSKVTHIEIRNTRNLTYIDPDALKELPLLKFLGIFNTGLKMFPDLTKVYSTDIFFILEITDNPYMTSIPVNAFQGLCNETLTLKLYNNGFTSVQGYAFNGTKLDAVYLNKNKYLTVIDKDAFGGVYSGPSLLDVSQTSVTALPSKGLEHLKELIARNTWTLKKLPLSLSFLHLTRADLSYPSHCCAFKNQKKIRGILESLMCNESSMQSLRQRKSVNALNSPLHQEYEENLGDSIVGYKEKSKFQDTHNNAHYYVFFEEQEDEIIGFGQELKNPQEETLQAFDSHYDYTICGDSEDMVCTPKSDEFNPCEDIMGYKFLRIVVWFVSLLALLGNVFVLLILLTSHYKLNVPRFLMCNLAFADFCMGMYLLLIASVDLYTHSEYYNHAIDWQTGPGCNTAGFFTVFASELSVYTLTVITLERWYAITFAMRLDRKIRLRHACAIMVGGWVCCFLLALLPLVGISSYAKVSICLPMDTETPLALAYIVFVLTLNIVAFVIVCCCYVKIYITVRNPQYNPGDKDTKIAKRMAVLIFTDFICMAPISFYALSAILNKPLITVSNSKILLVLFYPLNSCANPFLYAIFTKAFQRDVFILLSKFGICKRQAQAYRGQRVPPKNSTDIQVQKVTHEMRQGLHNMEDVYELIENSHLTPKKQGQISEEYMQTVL
How it was run: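 TSHR-HEK293 cells (800/well) plated 18 h, then compounds with Ro20-1724 and TSH at 1.5 ng/mL final, 30 min at room temperature. cAMP quantified by HTRF (cAMP-d2/anti-cAMP-cryptate, 1 h); 15 concentrations in triplicate.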
On the % scale 0 is the no-effect control and ±100 the full control effect.

CCOC(=O)c1cnc2c(cnn2CC)c1NN=C(C)C
inactive: Potency [1] | Potency [2] | outcome [3] | outcome [4] | Potency [5] | Potency [6] | Potency [7] | Potency [8] | Potency [9] | outcome [10] | outcome [11] | outcome [12] | Potency [13]

Nc1ccn([C@@H]2O[C@H](CO)[C@@H](O)[C@@H]2O)c(=O)n1
inactive: Potency [14] | Potency [2] | outcome [3] | outcome [4] | Potency [5] | Potency [6] | Potency [7] | Potency [9] | outcome [10] | outcome [11] | outcome [12] | outcome [15] | Potency [13]

O=[N+]([O-])c1cncn1CCN1CCOCC1
inactive: Potency [1] | Potency [16] | Potency [14] | Potency [17] | outcome [3] | outcome [4] | outcome [18] | outcome [19] | Potency [5] | Potency [6] | Potency [7] | Potency [8] | Potency [9] | outcome [10] | outcome [12] | Potency [13]

O=S(=O)(O)c1cc(O)c(O)c(S(=O)(=O)O)c1
inactive: Potency [1] | Potency [16] | Potency [2] | Potency [17] | outcome [3] | outcome [4] | Potency [5] | Potency [6] | Potency [7] | Potency [8] | Potency [9] | outcome [10] | outcome [11] | outcome [12] | outcome [15] | Potency [13]

CN1CCN(c2cc3c(nn2)Oc2ccccc2N3C)CC1
inactive: activation [1] 7.81% [at 19 µM] | activity change, negative = cytotoxicity [14] 0.723% [at 19 µM] | activity change, negative = cytotoxicity [2] 2.64% [at 19 µM] | activity change, negative = cytotoxicity [3] -0.299% [at 19 µM] | activity change, negative = cytotoxicity [5] -4.4% [at 19 µM] | activation [6] 0.134% [at 19 µM] | activity change, negative = inhibition [7] 15.6% [at 18.9 µM] | activity change, negative = cytotoxicity [8] -18% [at 18.9 µM] | activity change, negative = cytotoxicity [9] -4.66% [at 19 µM] | viability change, negative = cytotoxic [10] 1.43% [at 15.8 µM] | activity change, negative = cytotoxicity [11] 19.9% [at 15.8 µM] | activation [12] 3.68% [at 15.8 µM]

O=[N+]([O-])c1ccc(/C=N\O)o1
inactive: Potency [1] | Potency [16] | Potency [2] | outcome [3] | outcome [4] | outcome [18] | outcome [19] | Potency [5] | Potency [6] | Potency [7] | Potency [8] | Potency [9] | outcome [10] | outcome [11] | outcome [12] | outcome [15] | Potency [13]

Cc1ccc(C(=O)c2ccc(CC(=O)O)n2C)cc1
inactive: Potency [14] | Potency [2] | Potency [17] | outcome [3] | outcome [4] | outcome [18] | outcome [19] | Potency [5] | Potency [6] | Potency [8] | Potency [9] | outcome [10] | outcome [11] | outcome [15] | Potency [13]

CC[C@H]1OC(=O)[C@H](C)[C@@H](O[C@H]2C[C@@](C)(OC)[C@@H](O)[C@H](C)O2)[C@H](C)[C@@H](O[C@@H]2O[C@H](C)C[C@H](N(C)C)[C@H]2O)[C@](C)(OC)C[C@@H](C)C(=O)[C@H](C)[C@@H](O)[C@]1(C)O
inactive: Potency [14] | Potency [2] | outcome [3] | outcome [4] | Potency [5] | Potency [6] | Potency [7] | Potency [8] | Potency [9] | outcome [10] | outcome [11] | outcome [12] | Potency [13]

CC(C)(CCC(=O)O)C(=O)O
inactive: Potency [1] | Potency [16] | Potency [2] | outcome [3] | outcome [4] | Potency [5] | Potency [6] | Potency [7] | Potency [8] | Potency [9] | outcome [10] | outcome [11] | outcome [12] | outcome [15] | Potency [13]

Nc1c2c(nc3c1CCC3)CCCC2
inactive: Potency [14] | Potency [2] | Potency [17] | outcome [3] | outcome [4] | outcome [18] | outcome [19] | Potency [5] | Potency [6] | Potency [7] | Potency [8] | Potency [9] | outcome [10] | outcome [12] | outcome [15] | Potency [13]

O=C(O)c1cc(C(=O)O)cc(C(=O)O)c1
inactive: Potency [14] | Potency [2] | outcome [3] | outcome [4] | outcome [19] | Potency [5] | Potency [6] | Potency [7] | Potency [8] | Potency [9] | outcome [10] | outcome [11] | outcome [12] | Potency [13]

Nc1ccn([C@@H]2O[C@H](CO)[C@@H](O)C2(F)F)c(=O)n1
inactive: Potency [1] | Potency [14] | outcome [3] | outcome [4] | outcome [18] | outcome [19] | Potency [5] | Potency [7] | Potency [8] | Potency [9] | outcome [10] | outcome [11] | outcome [12]
